# In all, about 47,000 compounds went through this assay and about 2,500 (5.3%) were called active. Rule as the data show it: active = inhibition above about 30%; inactive = the rest. The entries come from a sample that favours actives as a whole.
# Molecular target: Ubiquitin carboxyl-terminal hydrolase 30 (Homo sapiens) (UniProt Q70CQ3)
# Assay: inhibitors of human USP30 deubiquitinase (AID 1645860)
# Settings: purified USP30, Ub-rhodamine cleavage fluorescence; at 25 µM; active compounds read high
# Sequence of Ubiquitin carboxyl-terminal hydrolase 30 (Homo sapiens) (Q70CQ3 whole entry, looked up): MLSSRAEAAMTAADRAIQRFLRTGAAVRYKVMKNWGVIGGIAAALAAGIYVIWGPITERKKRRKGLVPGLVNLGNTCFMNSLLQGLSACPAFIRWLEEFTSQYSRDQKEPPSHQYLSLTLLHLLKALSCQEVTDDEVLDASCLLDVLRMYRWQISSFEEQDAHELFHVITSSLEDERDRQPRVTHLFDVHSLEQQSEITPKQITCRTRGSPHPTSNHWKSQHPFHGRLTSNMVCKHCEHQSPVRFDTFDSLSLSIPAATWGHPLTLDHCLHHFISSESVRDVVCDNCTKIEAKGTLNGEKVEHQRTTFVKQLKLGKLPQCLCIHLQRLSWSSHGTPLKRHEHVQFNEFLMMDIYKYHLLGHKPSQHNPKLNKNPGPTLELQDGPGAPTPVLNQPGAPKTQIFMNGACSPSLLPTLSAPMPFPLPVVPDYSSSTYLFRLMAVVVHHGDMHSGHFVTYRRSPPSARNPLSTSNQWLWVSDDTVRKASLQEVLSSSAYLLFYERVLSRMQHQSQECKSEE
row,Structure (SMILES),inhibition
1,CC(=O)N1CCn2c(nnc2C2CCCN2)C1 (stereo unspecified),12.2% (inactive)
2,Cc1ccc(Cn2c(C(=O)O)c(CNC(C)CCc3ccccc3)c3ccccc32)cc1 (stereo unspecified),35.8% (active)
3,CCS(=O)(=O)N1CCc2c(nc(C3CCCN3)nc2NC)C1 (stereo unspecified),-56.6% (inactive)
4,O=C(NCc1cccnc1-c1ccc(F)cc1)C1CCC1,21.3% (inactive)
5,COc1ccc(-c2nc3c(c(=O)c4ccccc4n3C)c(=O)n2CCc2ccc(OC)c(OC)c2)cc1,7.98% (inactive)
6,CCOc1ccc(C(=O)C[n+]2cc(-c3ccccc3)n3c2CCC3)cc1,30.3% (active)
7,CCOc1ccc(S(=O)(=O)N2CCCCC2)cc1NC(=O)c1ccc(C#N)cc1,11.5% (inactive)
8,Cc1cc(=O)n(CC(=O)NCc2ccccc2)c(N2CCCC2)n1,0.241% (inactive)
9,CC(NC(=O)c1ccc(S(=O)(=O)Nc2ccccc2)cc1)c1ccc(S(N)(=O)=O)cc1 (stereo unspecified),11.3% (inactive)
10,CCCOc1ccc(CNC(=O)C2CCCN(c3nnc(N4CCCC4=O)s3)C2)cc1 (stereo unspecified),5.69% (inactive)
11,CCOc1ccc(CC(=O)N2CCN(c3ccc(OC)nn3)CC2)cc1,-11.9% (inactive)
12,O=C(CSc1ncnc2c1oc1ccccc12)NC1CCCC1,29.2% (inactive)
13,O=C(CNC(c1ccccc1)c1ccccc1)Nc1ccc(F)cc1,13.6% (inactive)
14,C=C(NC(=O)C(=C)NC(=O)c1csc(C2=N[C@@H]3c4csc(n4)[C@H]4NC(=O)c5csc(n5)[C@H]([C@](C)(O)[C@@H](C)O)NC(=O)C5CSC(=N5)/C(=C/C)NC(=O)C([C@@H](C)O)NC(=O)c5csc(n5)[C@]3(CC2)NC(=O)[C@H](C)NC(=O)C(=C)NC(=O)[C@H](C)NC(=O)C([C@@H](C)CC)NC2C=Cc3c(C(C)O)cc(nc3[C@H]2O)C(=O)OC4C)n1)C(N)=O (stereo partly specified),-88.3% (inactive)
15,CC(C)c1ccc(NC(=O)C[n+]2cc(-c3ccc(F)cc3)n3c2CCC3)cc1,41.8% (active)
16,Oc1cccc2nc3c(O)cccc3nc12,55.9% (active)
17,CCCCN(c1ccccc1)S(=O)(=O)c1cccc(C(=O)OCC(=O)NCc2ccc3c(c2)OCO3)c1,47.1% (active)
18,CSc1ccccc1NC(=O)c1ccc(N2CCCC2)nn1,77.3% (active)
19,Cc1cccc(NC(=O)c2csc(-c3cn(C)c4ncccc34)n2)c1,-7.75% (inactive)

row,Structure (SMILES),inhibition
1,COc1ccc(CCNC(=O)CSc2cn(CCNC(=O)c3ccccc3C)c3ccccc23)cc1OC,36.5% (active)
2,Nc1ccc(C(=O)OCC(=O)NC2CCCc3ccccc32)cc1[N+](=O)[O-] (stereo unspecified),31.6% (active)
3,Cc1ccc(C(=O)N2CCC3(CC2)CCN(c2cnn(C)c2)C3=O)cc1,17.1% (inactive)
4,CSCc1c(C)noc1-c1cc(C)on1,8.31% (inactive)
5,COc1cc(O)ccc1CN1CCCC12Cc1ccccc1CNC2=O (stereo unspecified),-28% (inactive)
6,Cc1cccc(-c2cnc(C(O)c3ccc4c(c3)OCO4)[nH]2)c1 (stereo unspecified),-30.9% (inactive)
7,Cc1cc(C2CN(C(=O)c3cn4c(C)cccc4n3)CCO2)nc(C)n1 (stereo unspecified),2.35% (inactive)
8,Cc1c(Cl)cccc1NC(=O)CCn1cnc2ccccc2c1=O,74% (active)
9,CSc1cccc(NC(=O)COc2ccc(C(=O)c3ccccc3)cc2)c1,-4.48% (inactive)
10,COc1ccc(C)cc1NC(=O)Cn1c(=O)nc(N(C)c2ccccc2)c2ccccc21,0.767% (inactive)
11,N#Cc1ccccc1Cn1c(=O)n(CCCC(=O)NCc2ccc(F)cc2)c(=O)c2ccccc21,20.9% (inactive)
12,COc1cccc(NC(=O)CSc2nc(-c3ccco3)nc3cc(=O)[nH]n23)c1,-50.3% (inactive)
13,O=C(Oc1cccc([N+](=O)[O-])c1)C(c1ccccc1)c1ccccc1,25% (inactive)
14,Cc1cncc(C2CCCN(C(=O)CCc3cc(Cl)no3)C2)n1 (stereo unspecified),-18.4% (inactive)
15,Cc1ccc(Cc2nc(CC(=O)Nc3ccc(F)cc3F)n[nH]2)cc1,-1.22% (inactive)
16,O=C(c1cnc2sc3c(n2c1=O)CCC3)N1CCCCC1,-37.1% (inactive)
17,Cc1ccc(C)c(N2C(=O)CN(S(C)(=O)=O)CC2(C)C(=O)NCc2ccccc2)c1 (stereo unspecified),-0.764% (inactive)
18,O=C(Nc1cc(=O)[nH]c2nc(CCc3ccccc3)nn12)c1ccc(F)cc1,-74.9% (inactive)
19,CCN1CCCCC12Cc1ccccc1CN(S(C)(=O)=O)C2 (stereo unspecified),1.88% (inactive)

row,Structure (SMILES),inhibition
1,CC(=O)N1C[C@H]2C3(CCN(C(=O)c4cc(C)on4)CC3)CC[C@@]2(C(=O)N(C)C)C1,0.149% (inactive)
2,CCn1cc(-c2ccnc3cc(C(=O)NC4CCOCC4)nn23)c(C)n1,-12.3% (inactive)
3,c1ccc(Sc2nc(-c3ccccc3)nc3ccsc23)cc1,-19% (inactive)
4,CNC(=O)N1CCC(n2c(C)nc(C(=O)Nc3cccc(OC)c3)c2C)CC1,2.54% (inactive)
5,COc1ccc(CCNC(=O)[C@@H](NC(=O)[C@@H]2Cc3c([nH]c4ccccc34)C3c4ccccc4C(=O)N32)C(C)C)cc1 (stereo partly specified),-104% (inactive)
6,Cc1cccc(CN2CCN(CC(=O)NCCN3CCOCC3)C2=O)c1,-2.8% (inactive)
7,COCCN1C(=O)CCc2cc(NS(=O)(=O)c3cc(C)cc(C)c3)ccc21,-16.1% (inactive)
8,Cc1cc(=O)c2c(O)cccc2o1,-221% (inactive)
9,Cc1ccc(NC(=O)Cc2nc(-c3ccccc3)n[nH]2)cc1,44.3% (active)
10,O=C(COC(=O)c1ccc2[nH]c3c(c2c1)CCCC3)Nc1ccc(N2CCOCC2)cc1,-55.7% (inactive)
11,CC1CCCN(C(=O)c2cc(S(=O)(=O)N3CCCCC3)ccc2Cl)C1 (stereo unspecified),8.5% (inactive)
12,CC1CCN(C(=O)CSc2ccc3nnc(-c4cccc(F)c4)n3n2)CC1,-0.05% (inactive)
13,CCC(=O)Nc1ccc2c(c1)nc(CCN1CCN(c3ccccn3)CC1)n2C,-16.8% (inactive)
14,COc1cccc(NC(=O)Nc2nccn(-c3ccccc3)c2=O)c1,39.1% (active)
15,Cc1nc(-c2cccc(S(=O)(=O)Nc3ccccc3C)c2)no1,-3.5% (inactive)
16,O=C(CN(Cc1ccccc1Cl)S(=O)(=O)c1ccccc1F)NC(c1ccccc1)c1ccccc1,33.4% (active)
17,CC1CCC(NC(=O)Cn2c(=O)[nH]c3ccccc3c2=O)CC1 (stereo unspecified),26.9% (inactive)
18,O=C(O)c1ccc(S(=O)(=O)N2CCC(Cc3ccccc3)CC2)cc1,-5.01% (inactive)
